# From PubChem BioAssay (EPA / NIEHS)
# Records with an inconclusive call do not appear. Activity calls are given as the source filed them. The calls were made as follows: active = hit-call score of the fitted dose curve at least 0.9, where 1 is the maximum; inconclusive = response in the unintended direction; inactive = score below 0.9.
# Experiment: ACEA_ER_80hr: ACEA Biosciences xCELLigence Real-Time Cell Analysis on Estrogen Receptor Agonism for Proliferation (AID 2282667)
# Settings: T47D proliferation, impedance (xCELLigence), 80 h
# Summary of the method: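 Cell-growth kinetics were measured by impedance in T47D cells treated continuously with compound (top 100 uM final, 1:4 steps, 8 points). Activity at 80 h was scored as signal gain over the DMSO baseline.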
SMILES,outcome,AC50
CC(C)(C)N(NC(=O)c1ccc(Cl)cc1)C(=O)c1ccccc1,inactive,
Oc1ccc(I)cc1,inactive,
Nc1ccc([N+](=O)[O-])cc1Cl,inactive,
c1ccc2c(c1)sc1ccccc12,inactive,
Nc1ccc(Sc2ccc(N)cc2)cc1,inactive,
O=C(O)C(F)(F)OC(F)(F)C(F)(F)OC(F)(F)C(=O)O,inactive,
O=c1[nH]c2ccccc2c(=O)o1,inactive,
O=C(O)C(F)(F)C(F)(F)C(=O)O,inactive,
CCOP(=S)(OCC)SCn1nnc2ccccc2c1=O,inactive,
Cc1ccc2c(c1N)C(=O)c1ccccc1C2=O,inactive,
O=C(O)C(F)(F)OC(F)(F)C(F)(F)OC(F)(F)F,inactive,
NC(=O)C(F)(F)C(F)(F)F,,20500 nM (active)
CC(Cl)CN(C)C (centres undefined),inactive,
COP(=O)(O)OC,inactive,
CC(C)Nc1ccc(Nc2ccccc2)cc1,inactive,
C=C(C)C(=O)OCC1CO1 (centres undefined),inactive,
O=P(OCC(Br)CBr)(OCC(Br)CBr)OCC(Br)CBr (centres undefined),inactive,
Cc1c([N+](=O)[O-])cc2c(c1[N+](=O)[O-])C(C)(C)CC2(C)C,inactive,
O=c1ssc(Cl)c1Cl,inactive,
O=S(=O)(c1ccc(O)cc1)c1ccc(O)cc1,,2180 nM (active)

SMILES,outcome,AC50
CCOP(=O)(O)C(N)=O,inactive,
COP(=O)(CCC(=O)NCO)OC,inactive,
N#Cc1c(-c2ccc(Cl)cc2)[nH]c(C(F)(F)F)c1Br,inactive,
O=S(=O)(F)C(F)(F)C(F)(F)C(F)(F)C(F)(F)C(F)(F)C(F)(F)C(F)(F)C(F)(F)F,inactive,
N#Cc1ccc(O)cc1,inactive,
COC(=O)C(F)(F)C(F)(F)OC(F)(C(F)(F)F)C(F)(F)OC(F)=C(F)F (centres undefined),inactive,
CC(C)(C)c1ccccc1OP(=O)(Oc1ccccc1)Oc1ccccc1,inactive,
Oc1ccccc1Br,inactive,
Clc1ccc(Oc2ccccc2)cc1,inactive,
O=C(O)C(F)(OC(F)(F)C(F)(F)C(F)(F)F)C(F)(F)F (centres undefined),inactive,
CC1(C)CN=C(NN=C(/C=C/c2ccc(C(F)(F)F)cc2)/C=C/c2ccc(C(F)(F)F)cc2)NC1,,56.3 nM (active)
CCCCN(CC)C(=O)SCCC,inactive,
CCOP(=S)(NC(C)C)Oc1ccccc1C(=O)OC(C)C (centres undefined),inactive,
FC(F)(F)C(F)(C(F)(F)F)C(F)(F)C(F)(F)CC1CO1 (centres undefined),inactive,
CCOP(=S)(OCC)SCS(=O)(=O)CC,inactive,
OCC(F)(F)OC(F)(F)C(F)(F)OC(F)(F)C(F)(F)OC(F)(F)CO,,976 nM (active)
CNC(=O)Oc1ccc(N(C)C)c(C)c1,inactive,
N#C/C=C/c1ccccc1,inactive,
CCOP(=S)(OCC)SCSc1ccc(Cl)cc1,inactive,
